ALR inh = human ALR oxidase inhibition via reduced H2O2; P55789; purified ALR, DTT oxidation, H2O2 HRP-luminol luminescence; inhibition, % (no concentration beside the values); 290,000 tested, 3.8% active;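 active = mean replicate inhibition above about 79%, with every replicate also reaching it, limit read from the data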
PREPL inhibitor = inhibitors of human prolyl oligopeptidase-like enzyme PREPL; Q4J6C6; recombinant PREPL, fluorescence polarization activity-based probe; inhibition, % at 5.96 µM; 320,000 tested, 0.68% active; in the data active = inhibition above about 43%;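 also: 0% = enzyme with DMSO and 100% = wells lacking enzyme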
CHT allo act = allosterically activates the human high affinity choline transporter. Q9GZV3. CHT-expressing cells, membrane potential dye, choline EC20; stronger effect = higher value; LV-AA mutant CHT in HEK293 cells. B-score at 10 µM. 310,000 tested, 0.49% active. AID 488977;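 active = initial fluorescence not abnormally high and integrated response B-score, plate-corrected, over 3 SD above library mean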
Target sequence (Q9GZV3 whole entry, looked up): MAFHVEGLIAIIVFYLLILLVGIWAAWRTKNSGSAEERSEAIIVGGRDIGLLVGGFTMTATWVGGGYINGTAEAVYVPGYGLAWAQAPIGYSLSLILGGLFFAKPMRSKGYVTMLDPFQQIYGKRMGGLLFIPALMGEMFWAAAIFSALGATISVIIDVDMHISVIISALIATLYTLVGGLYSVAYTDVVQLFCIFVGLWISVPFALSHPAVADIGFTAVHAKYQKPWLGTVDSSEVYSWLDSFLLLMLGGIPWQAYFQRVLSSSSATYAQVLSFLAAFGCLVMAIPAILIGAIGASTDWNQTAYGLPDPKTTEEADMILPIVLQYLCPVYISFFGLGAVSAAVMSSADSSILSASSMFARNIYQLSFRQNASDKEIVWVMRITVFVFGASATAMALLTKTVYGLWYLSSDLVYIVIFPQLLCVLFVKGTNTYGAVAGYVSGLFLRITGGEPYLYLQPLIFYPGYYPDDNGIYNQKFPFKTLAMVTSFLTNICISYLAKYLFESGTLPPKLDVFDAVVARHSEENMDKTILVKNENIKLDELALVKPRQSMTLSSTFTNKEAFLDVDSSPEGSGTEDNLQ
CHT inh = inhibitors of human choline transporter CHT | B-score at 10 µM | CHT-expressing cells, membrane potential dye, choline response; stronger effect = lower value | Q9GZV3 | 310,000 tested, 0.86% active;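 active = B-score over 3 SD under the library average, and starting fluorescence ratio not unusually high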;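 also: choline stimulus applied at its EC90 after an EC20 pre-addition; B-score computed on integrated fluorescence ratio after choline addition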
AI-2 QS modul = Vibrio harveyi AI-2 quorum sensing modulation. Vibrio harveyi JMH597 AI-2 luminescence/OD600 ratio, 9 h; stronger effect = lower value; strain lacks LuxN and CqsS sensors; 0 = neutral-control median. activity change, % at 7.5 µM. 300,000 tested, 0.4% active. AID 2094; in the data active = activity change below about -75%, passing the limit was not always enough;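 also: luminescence divided by OD600 gain over 9 h not by final OD600 alone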
Numbers without * were called inactive; i = inactive; ? = inconclusive; . = not tested or not shown. Sampled rows, rich in hits. Any-hit rate of the full collection: about 5%.

SMILES	ALR inh	PREPL inhibitor	CHT allo act	CHT inh	AI-2 QS modul
O=c1[nH]c(S)c(/C=C2\C=Nc3ccccc32)s1	99*	12	i	i	45
Nc1nnc(N2CCc3ccccc32)s1	99*	6	i	i	11
CCN(CC)C(=O)Cn1cc(C(=O)C(=O)N2CCN(Cc3ccccc3)CC2)c2ccccc21	1	-4	i	i	3
COc1cccc(N2CCN(Cc3cccnc3)CC2)c1	91*	1	i	i	39
Oc1ccc(-c2nnc(Nc3cccc(O)c3)c3ccccc23)cc1	98*	12	i	i	12
Cc1sc2nc(CSc3nc4ccccc4s3)[nH]c(=O)c2c1C	99*	-31	i	i	20
COCCN(C(=O)c1ccccc1F)c1nnc(-c2ccc(OC)cc2)s1	-13	-2	i	i	0
N#Cc1cc(C(=O)c2cc(F)ccc2O)cn(-c2nccs2)c1=O	33	10	i	i	20
CC(C)c1ccc(NS(=O)(=O)c2cccc3cccnc23)cc1	3	-11	i	i	1
CN(C)c1ccc(/C=N/NC(=O)CCCO)cc1	96*	3	i	i	24
O=C(N/N=C/c1ccc(OCc2ccccc2)cc1)c1ccco1	-3	10	i	i	9
CCCCN(Cc1ccccc1)C(=O)C1CCN(S(=O)(=O)c2c(C)noc2C)CC1	-2	8	i	i	21
O=C(Cc1cccs1)N1CCN=C1SCc1ccccc1Cl	.	4	i	i	10
COc1cc(/C=N/NC(=O)c2cc(-c3ccco3)nc3ccccc23)cc(OC)c1O	97*	9	i	i	20
CCN(CC)CCNC(=O)CS(=O)Cc1nc(-c2ccccc2Cl)oc1C (stereo not given)	99*	-4	i	i	23
O=C(CSc1nnnn1-c1cccc(F)c1)NC1CC1	-2	4	.	.	.
CC(C)c1ccc(NC2CCCN(C(=O)c3cc(C(C)C)nc(N)n3)C2)cc1 (stereo not given)	97*	15	i	i	-6
COc1cccc(-c2nc(CS(=O)(=O)CC(=O)Nc3cccc(C)c3C)c(C)o2)c1	51	-6	i	i	7
Cc1ccc(-c2ccc(/C=N/N=C3/NC(=O)C(CC(=O)O)S3)o2)c([N+](=O)[O-])c1 (stereo not given)	99*	23	i	i	16
Cc1nnc(SCC(=O)Nc2nc3ccccc3s2)n(N)c1=O	45	-4	i	i	33
Cc1ccc(Cl)cc1C1=CC(=O)C[C@H](c2ccc(F)cc2)C1	-1	-8	.	.	.
Nn1c(SCC(=O)Nc2ccc3c(c2)OCCO3)nnc(CCC(=O)O)c1=O	93*	7	i	i	12
Nc1ccc2nc(-c3ccccc3)[nH]c2c1	99*	12	i	i	7
CC(C)(/C=N/O)N(O)C=C1C=CC(=O)C=C1	99*	-4	i	i	9
CCOc1ccc(-c2nnc(-c3cccs3)o2)cc1OCC	.	-1	i	i	1
SMILES	ALR inh	PREPL inhibitor	CHT allo act	CHT inh	AI-2 QS modul
O=Cc1ccc(O)c(O)c1	99*	24	i	i	4
COc1ccc(/C=N/NC(=O)c2nn(C)cc2Br)cc1CSCc1ccco1	98*	-32	i	i	-6
CC1(C)CC(=O)C(C=NCCc2ccc(O)cc2)=C(O)C1	96*	4	i	i	24
O=C1CN(C(=O)c2cc3ccccc3o2)c2ccccc2N1	.	-5	i	i	18
CC(=O)/C=C/c1ccccc1O	4	3	i	i	3
O=C(CNCc1ccco1)Nc1ccc(N2CCCCCC2)cc1	99*	5	i	i	-66
Cc1cccc(Nc2ccccc2C(=O)OCC(=O)N(C)C2CCS(=O)(=O)C2)c1C (stereo not given)	34	17	i	i	15
COC(=O)Cn1nnc(N2CCOCC2)n1	-1	0	i	i	6
CC(=O)Nc1ccc(SCC(=O)c2cc(C)n(CC(F)(F)F)c2C)cc1	.	-11	i	i	17
Nc1ccc(N2CCN(c3ccc(F)cc3)CC2)cc1	99*	40	i	i	10
CN(c1ccc(OCC(=O)OCC(=O)c2c(N)n(C)c(=O)n(C)c2=O)cc1)S(=O)(=O)c1ccc2ccccc2c1	-11	-10	i	i	20
Cc1ccc(NCCC(=O)c2cccs2)cc1	99*	-3	i	i	-39
CCOC(=O)C1=C(C)NC(=O)NC1c1ccc(N(C)C)cc1 (stereo not given)	.	.	.	.	12
Cc1ccc2nc(N3C(=O)C(O)=C(C(=O)c4ccco4)C3c3ccc(C)o3)sc2c1 (stereo not given)	89*	35	i	i	50
Nc1ccc2nc(-c3cccnc3)[nH]c2c1	100*	13	i	i	7
COc1ccc(-c2cn[nH]c2-c2ccc(O)cc2O)cc1OC	74	2	i	i	8
Cc1cccc(N2CCN(C(=O)c3ccc(CS(=O)(=O)c4ccccc4C)o3)CC2C)c1 (stereo not given)	95*	4	i	i	18
Nc1cccc(-c2cc3ccccc3oc2=O)c1	99*	11	i	i	24
CC(C)NC(=O)c1onc(CSc2cccc3ccccc23)c1C(=O)O	98*	-3	i	i	13
C/C(N)=C(/C#N)C(=O)COC(=O)c1oc2ccccc2c1COC(C)C	.	-12	i	i	21
COC(=O)C(=C/C(C)=C/c1cccnc1)C(=O)OC	92*	4	i	i	20
CCCn1c(-c2cccs2)nc2nc3ccccc3nc21	-5	-3	i	i	28
O=C(CSCc1ccccc1)N1CCN(c2cccc(C(F)(F)F)c2)CC1	-14	-18	i	i	20
O=[N+]([O-])c1ccc(C2=Nc3cc(Cl)ccc3OC2)cc1	6	26	i	i	12
N#Cc1c(-c2ccccc2)cc(-c2ccc(O)cc2)nc1N	99*	9	i	i	-15
SMILES	ALR inh	PREPL inhibitor	CHT allo act	CHT inh	AI-2 QS modul
Cn1cnc([N+](=O)[O-])c1Sc1nc2ccccc2[nH]1	99*	10	i	i	37
Cc1ccc(-c2nc3ccccc3nc2Cl)cc1	91*	6	i	i	-10
Cc1occc1C(=O)N1CCCC(Nc2ccc(F)c(F)c2)C1 (stereo not given)	50	9	i	i	17
C=CCn1c(N)c(C(=O)NCc2cccnc2)sc1=S	98*	3	i	i	4
O=C1CCC/C(=N/NC(=O)c2sc3ccccc3c2Cl)C1	98*	-30	i	i	8
COc1cc(/C=C/C(=O)c2ccc([N+](=O)[O-])o2)ccc1O	?	13	i	i	-175*
O=C(Nc1ccccc1)c1cccc(NC(=O)c2ccco2)c1	-4	13	i	i	9
